TDP1 cell noCPT: qHTS for Inhibitors of human tyrosyl-DNA phosphodiesterase 1 (TDP1): qHTS in cells in absence of CPT | AID 686978, 2013 | Potency, µM (doses to about 46.2 µM), inactives show at the highest dose activity change, negative = growth inhibition, usual class: inhibitors | DT40 Tdp1-/- hTDP1 cells, no CPT, ATP luminescence, 48 h | actives 15% (n = 420,000); further: potency means the concentration at half of the fitted maximal effect; on the % scale 0 is the no-effect control and ±100 the full control effect; nearly all actives have a fitted effect of over 55% in size
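Chicken DT40 Tdp1-/- cells complemented with human TDP1, screened without camptothecin (DMSO vehicle only), 400 cells/well. Compounds pin-transferred, cells incubated at 37 °C for at least 48 hr. Growth read as ATP-dependent luminescence (CellTiter-Glo, 30 min at RT).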
DT40 TDP1 CPT: DT40-hTDP1 cell growth loss with CPT | chicken DT40 Tdp1-/-;hTDP1 cells + 20 nM CPT, ATP luminescence, 48 h | Potency, µM (series often up to 46.2 µM), for inactives: at the highest dose activity change, negative = growth inhibition, hits mostly inhibitors | actives 12% (n = 420,000) | AID 686979; further: potency means the concentration at half of the fitted maximal effect; on the % scale 0 is the no-effect control and ±100 the full control effect; nearly all actives have a fitted effect of over 55% in size
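Chicken DT40 Tdp1-/- cells complemented with human TDP1, 400 cells/well, exposed to compounds plus 20 nM camptothecin for at least 48 h at 37 C; viability read as ATP content by CellTiter-Glo luminescence.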
ClpP mod: qHTS Assay for Activators of ClpP | ATP-dependent Clp protease proteolytic subunit (Bacillus subtilis (strain 168)), P80244 | purified B. subtilis ClpP, FRET peptide cleavage, 20 min | Potency, µM (series often up to 57.5 µM), for inactives: top-dose activity change, negative = active | actives 1.9% (n = 340,000) | AID 651965, 2013; active means well fitted falling curve with a large enough effect; inconclusive means small, poorly fitted or top-dose-only effect; inactive means no such curve, though single readings can be large or run the other way; further: potency means the concentration at half of the fitted maximal effect; the source files actives as falling curves though it sought activators and does not explain the sign; nearly all actives have a fitted effect of over 65% in size
Target sequence (P80244 whole entry, looked up): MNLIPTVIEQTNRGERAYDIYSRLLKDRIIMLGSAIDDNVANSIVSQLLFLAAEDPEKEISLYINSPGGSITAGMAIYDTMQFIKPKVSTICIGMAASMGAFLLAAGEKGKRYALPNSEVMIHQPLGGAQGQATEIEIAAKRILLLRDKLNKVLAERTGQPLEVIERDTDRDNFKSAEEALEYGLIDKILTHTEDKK
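Purified B. subtilis ClpP, 10 microg/mL final in Tris/HCl pH8 with KCl, BSA, glycerol and Tween-20, cleaved an Abz/nitrotyrosine-quenched decapeptide. Fluorescence (ex 320, em 430) was read at 0 and 20 min at room temperature. Delta was normalized to 5.8 microM ADEP and DMSO/no-enzyme controls.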
IL1B secr inh: inhibitors of inflammasome signaling (IL-1 beta secretion); THP-1 LPS/ATP IL-1B secretion, AlphaLISA, 16 h; stronger effect = lower value; activity change, % at 57.5 µM; actives 4.7% (n = 360,000); in the data active means activity change below about -50%; inconclusive means mostly about -30% to -49%; further: on the % scale 0 is the no-effect control and ±100 the full control effect
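THP-1 cells pretreated 1 hr with compounds (up to 57.5 uM final), then stimulated with LPS (250 ng/mL final) plus ATP (1.25 mM final); secreted IL-1B measured by AlphaLISA after 16 hr, decreased signal indicating inhibition.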
DRD3 antagonist: antagonists of human D3 dopamine receptor; max response, negative = inhibition, %; D3R cells, DiscoveRx beta-arrestin luminescence, antagonist mode; stronger effect = lower value; actives 2.5% (n = 360,000); in the data active means max response below about -50%; inconclusive means no clear call, values can overlap the other calls; further: on the % scale 0 is the no-effect control and ±100 the full control effect
Target sequence (P35462 whole entry, looked up): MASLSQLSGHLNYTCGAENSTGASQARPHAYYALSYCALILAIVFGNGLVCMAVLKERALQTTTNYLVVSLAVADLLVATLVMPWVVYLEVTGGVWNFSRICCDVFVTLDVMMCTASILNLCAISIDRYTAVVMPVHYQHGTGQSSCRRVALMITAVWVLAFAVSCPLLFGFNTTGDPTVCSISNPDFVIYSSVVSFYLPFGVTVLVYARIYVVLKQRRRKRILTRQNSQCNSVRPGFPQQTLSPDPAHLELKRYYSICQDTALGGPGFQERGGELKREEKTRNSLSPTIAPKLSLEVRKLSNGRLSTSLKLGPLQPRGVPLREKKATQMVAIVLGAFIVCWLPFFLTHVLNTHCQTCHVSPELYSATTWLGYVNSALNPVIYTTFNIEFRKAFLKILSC
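Cells plated overnight at 1500 cells/well, then exposed to library compounds with dopamine controls for 90 minutes at 37 degrees C. DiscoveRx reagent added for 30–60 minutes at room temperature; luminescence read, quantitative HTS format.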
D3 ag: D3 dopamine receptor (human) agonism | max activation, % | P35462 | actives 0.58% (n = 410,000) | D3R DiscoveRx beta-arrestin cells, luminescence, 90 min; in the data active means max activation above about 30%; further: 0% is about no effect
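Agonist-mode cell screen: cells plated at 1500/well and incubated overnight at 37 °C, then exposed to library compounds for 90 min at 37 °C. Detection reagent was added for 30–60 min at room temperature, and luminescence was read.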
The depositor's hits bear a star; ? = inconclusive; / = no result given. Compounds with a hit are over-represented: about 21% of the library has one in this group of screens. Unless noted, the call rests on the fitted dose curve; in most records, active means well fitted inhibition curve with a large enough effect; inconclusive means small, poorly fitted or top-dose-only effect; inactive means flat fitted curve, though single readings scatter.

SMILES	TDP1 cell noCPT	DT40 TDP1 CPT	ClpP mod	IL1B secr inh	DRD3 antagonist	D3 ag
Cc1cc(/C=C2/C(=O)N(C)C(=S)N2C)ccc1N1CCCC1	?	?	1%	12	-17	8
CCn1c(=O)cc(OCC(=O)NCc2ccc(F)cc2Cl)c2ccccc21	23µM*	?	-3%	/	/	-25
O=C(C1CCN(c2ncnc3c2nc2n3CCCCC2)CC1)N1CCN(c2ccc(Cl)cc2)CC1	-2%	10%	-4%	/	/	5
COc1ccccc1N1CCN(C(=O)c2ccc(CN3CCc4ccccc4C3)cc2)CC1	?	16µM*	1%	-14	-67*	-5
O=C(Nc1ccc(N2CCN(C(=O)c3cccs3)CC2)cc1)c1cccc(F)c1	21µM*	16µM*	/	-89*	-5	-3
CCOc1cccc(CC(=O)Nc2ccc3nc(N4CCCCC4)cc(C)c3c2)c1OCC	?	21µM*	5%	/	/	-15
CCN(CC)S(=O)(=O)c1cc(NS(=O)(=O)c2ccccc2)ccc1C	-28%	16µM*	-2%	16	-9	-8
O=C(C[n+]1cccc(C(=O)N/N=C/c2ccc(Br)cc2)c1)c1ccccc1	-11%	-1%	4%	-5	-13	-6
CCCC(=O)N1CCN(c2ccc(NC(=O)c3cccs3)cc2)CC1	?	-7%	16µM*	-14	8	5
CCc1nc2ccc(C(=O)Nc3ccc4c(c3)OCC(=O)N4)cn2c1N(CC)Cc1cccc(Br)c1	-78%	18µM*	-12%	0	0	5
COc1ccc(CC(=O)N2N=C(c3ccncc3)CC2(O)C(F)(F)F)cc1 (stereo unspecified)	4.6µM*	5.2µM*	0%	34	23	-2
Cc1ccccc1NC(=O)Cn1c(=O)n(Cc2ccc3c(c2)OCO3)c(=O)c2oc3ccccc3c21	8.2µM*	4.1µM*	-6%	/	/	1
CC(C)c1ccc(NC(=O)CSC2=Nc3ccccc3C3=NC(CC(=O)NCc4ccco4)C(=O)N23)cc1 (stereo unspecified)	?	?	-2%	/	/	-11
Cc1ccc(NC(=O)c2oc3ccc4c(c3c2C)C(=O)CC(C)(C)O4)c(C)c1	?	?	1%	/	/	6
CCCCN(CCCC)/C(N)=N/c1nc(C)cc(C)n1	?	23µM*	1%	8	-18	-9
Cc1ccc(-c2nonc2NC(=O)c2ccco2)cc1C	?	?	0%	/	/	5
Cc1cccc(NC(=O)c2oc3ccc(S(=O)(=O)N(C)C4CCCCC4)cc3c2C)c1C	8.2µM*	10µM*	?	/	/	10
NC(=S)N/N=C/c1ccccc1OCCSc1ccc(Cl)cc1	15µM*	13µM*	-22%	?	?	-16
Cc1ccc(OCC(O)Cn2c(N3CCCCC3)nc3c2c(=O)[nH]c(=O)n3C)cc1C (stereo unspecified)	?	?	0%	0	3	8
COc1ccc(/C=N/NC(=O)c2nn(C)cc2Br)cc1CSCc1ccco1	?	?	-23%	0	10	2
O=C(Nc1ccc(Nc2ccccc2)cc1)c1ccccc1F	?	?	/	-97*	2	14
CN=C1CC(SC)=C1c1ccc(C)cc1	21µM*	16µM*	-1%	-22	-8	2
CCOc1ccc(NC(=O)/C=C\C(=O)N(c2ccc(C(C)C)cc2)C(C(=O)NCc2ccco2)c2ccc(F)cc2)cc1 (stereo unspecified)	13µM*	5.2µM*	0%	/	/	2
Cc1cccc(S(=O)(=O)c2cn(C)c3cc(N4CCCCCC4)c(F)cc3c2=O)c1	-11%	6%	-18%	/	/	1
Cn1c(=O)c2c(SCCN3CCOCC3)nc(C3CCCC3)nc2n(C)c1=O	21µM*	16µM*	0%	30	-2	-8
SMILES	TDP1 cell noCPT	DT40 TDP1 CPT	ClpP mod	IL1B secr inh	DRD3 antagonist	D3 ag
c1ccc(CN2CCN(C(c3ccccc3)c3ccccc3)CC2)cc1	?	?	-4%	5	-70*	-11
CCCCOC(=O)c1ccc(NC(=O)/C(C#N)=C/c2ccc(C)o2)cc1	-22%	0%	2%	/	/	3
COc1ccccc1OCC(=O)NNC(=O)c1ccoc1C	?	15µM*	1%	-9	-12	2
CCCCn1c(/C=C/c2ccco2)nc2ccccc21	?	18µM*	-30%	0	27	4
COc1ccc(/C=C(/NC(=O)c2ccco2)C(=O)N2CCOCC2)cc1	22%	6%	0%	26	23	-13
Cc1cccc(C)c1OCC(=O)N1CCc2ccccc2C1	?	?	0%	-82*	-27	-1
COc1cccc(C(=O)N2c3ccccc3Sc3ccccc32)c1	16µM*	12µM*	1%	-11	-10	-7
CC(CNC(=O)c1ccc2nc(CCc3ccccc3)oc2c1)c1ccccc1 (stereo unspecified)	?	-25%	-11%	/	/	-14

Bioassay records deposited in PubChem by National Center for Advancing Translational Sciences (NCATS).
